High-throughput results as filed in PubChem BioAssay.
TDP1 block: blocks human tyrosyl-DNA phosphodiesterase 1; Q9NUW8; recombinant TDP1, AlphaScreen DNA substrate cleavage; Potency, µM (titrated, usually from 130 µM), inactives show top-dose activity change, negative = inhibition, most hits filed as inhibitors; 350,000 tested, 0.28% active; also: potency is read from the fitted curve at half-maximal effect; % is scaled to controls: 0 for no effect and ±100 for the full control effect; nearly all actives have a fitted effect of over 40% in size
Target sequence (Q9NUW8 whole entry, looked up): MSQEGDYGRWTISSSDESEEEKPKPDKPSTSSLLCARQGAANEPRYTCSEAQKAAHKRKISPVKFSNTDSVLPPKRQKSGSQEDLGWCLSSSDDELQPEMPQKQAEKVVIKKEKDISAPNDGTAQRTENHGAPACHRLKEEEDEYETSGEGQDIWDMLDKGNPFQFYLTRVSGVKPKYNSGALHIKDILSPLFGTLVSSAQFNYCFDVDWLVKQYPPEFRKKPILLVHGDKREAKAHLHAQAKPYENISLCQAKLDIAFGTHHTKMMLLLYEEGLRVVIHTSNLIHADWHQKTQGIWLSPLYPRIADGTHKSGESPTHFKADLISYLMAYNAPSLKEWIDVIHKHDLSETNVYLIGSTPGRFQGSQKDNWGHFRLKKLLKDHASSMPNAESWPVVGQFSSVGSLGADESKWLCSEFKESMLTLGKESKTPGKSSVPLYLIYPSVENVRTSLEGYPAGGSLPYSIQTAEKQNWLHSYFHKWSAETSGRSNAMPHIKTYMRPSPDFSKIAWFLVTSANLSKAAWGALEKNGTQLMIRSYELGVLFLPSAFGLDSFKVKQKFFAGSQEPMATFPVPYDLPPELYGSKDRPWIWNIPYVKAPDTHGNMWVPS
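AlphaScreen read-out: signal falls as enzyme removes the 3' tyrosine-FITC from a 5'-biotinylated DNA oligo (15 nM, 5 min, RT). Enzyme was E. coli-made recombinant Tdp1 at 1 nM, exposed to compound for 15 min beforehand; beads 10 ug/ml, 10 min.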
TGFb inhibitor: blocks TGF-b signaling; HepG2 CAGA-GFP TGF-b/SMAD3 reporter, GFP fluorescence, 18 h; TGF-beta stimulated, 500 pg/mL final; Potency, µM (series often up to 46.1 µM), for inactives: at the top dose activity, negative = inhibition, most hits filed as inhibitors; 410,000 tested, 1.2% active; AID 588855; also: potency is read from the fitted curve at half-maximal effect; % is scaled to controls: 0 for no effect and ±100 for the full control effect; nearly all actives have a fitted effect of over 65% in size
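Using HEPG2 CAGA-GFP reporter cells at 1000 cells/well, we pinned test compounds, stimulated with recombinant TGF-beta (500 pg/mL final) and measured total well GFP after 18 h.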
HepG2 viability: HepG2 cytotoxicity, counter-screen for TGF-b inhibitors; HepG2 CAGA-GFP viability, ATP luminescence, 18 h; Potency, µM (titrated, usually from 46.1 µM), for inactives: at the highest dose activity change, negative = cytotoxicity, most hits filed as cytotoxic; 410,000 tested, 0.76% active; also: potency is read from the fitted curve at half-maximal effect
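HepG2 CAGA-GFP cells (1000/well, DMEM with 1% FBS) received compound, then TGF-beta at 500 pg/mL final, and were incubated 18 hours at 37 degrees C. Viability was read by CellTiter-Glo luminescence. Media-only wells were set as complete cell-killing and DMSO as no toxicity.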
DT40 TDP1 CPT: DT40-hTDP1 cell growth loss with CPT; 420,000 tested, 12% active; AID 686979; chicken DT40 Tdp1-/-;hTDP1 cells + 20 nM CPT, ATP luminescence, 48 h; Potency, µM (titrated, usually from 46.2 µM), for inactives: at the highest dose activity change, negative = growth inhibition, hits mostly inhibitors; also: potency is read from the fitted curve at half-maximal effect; % is scaled to controls: 0 for no effect and ±100 for the full control effect; nearly all actives have a fitted effect of over 55% in size
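Chicken DT40 Tdp1-/- cells stably complemented with human TDP1 were seeded at 400 cells/well in medium containing 20 nM camptothecin, exposed to pin-transferred compounds, and grown at 37 °C for at least 48 hr. Viability was read as ATP luminescence.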
TDP1 cell noCPT: qHTS for Inhibitors of human tyrosyl-DNA phosphodiesterase 1 (TDP1): qHTS in cells in absence of CPT; DT40 Tdp1-/- hTDP1 cells, no CPT, ATP luminescence, 48 h; Potency, µM (highest dose often 46.2 µM), without a hit: top-dose activity change, negative = growth inhibition, hits mostly inhibitors; 420,000 tested, 15% active; AID 686978, 2013; also: potency is read from the fitted curve at half-maximal effect; % is scaled to controls: 0 for no effect and ±100 for the full control effect; nearly all actives have a fitted effect of over 55% in size
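Camptothecin absent (DMSO only). Human TDP1-complemented DT40 knockout cells, 400 cells/well, 37 °C for minimum 48 hr; ATP measured via CellTiter-Glo, 30 min dark incubation, luminescence.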
IL-1B inflam inh: blocks inflammasome-driven IL-1 beta release; THP-1 LPS/ATP IL-1B secretion, AlphaLISA, 16 h; stronger effect = lower value; activity change, % at 57.5 µM; 360,000 tested, 4.7% active; AID 743279; in the data active = activity change below about -50%; inconclusive = mostly about -30% to -49%; also: % is scaled to controls: 0 for no effect and ±100 for the full control effect
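THP-1 cells pretreated 1 hr with compounds (up to 57.5 uM final), then stimulated with LPS (250 ng/mL final) plus ATP (1.25 mM final); secreted IL-1B measured by AlphaLISA after 16 hr, decreased signal indicating inhibition.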
* hit, by the source's call; ? = inconclusive; nt = no result shown; [ ] = dose if it differs, or a comment. Shown are actives, neighbours in structure and some others; about 19% of the full set was active somewhere. Unless noted, calls follow the shape of the dose curve; as a rule, active = well fitted curve in the direction sought with a large enough effect; inconclusive = small, poorly fitted or top-dose-only effect, or another doubt; inactive = no such curve, though single readings can be large; an effect the other way counts as inactive or inconclusive.

SMILES	TDP1 block	TGFb inhibitor	HepG2 viability	DT40 TDP1 CPT	TDP1 cell noCPT	IL-1B inflam inh
CC1(C)CCc2cc(O)ccc2O1	nt	nt	nt	-0.1%	-3.9%	nt
Cc1sc2ncnc(Sc3ccccc3C(=O)Nc3ccc(C#N)cc3)c2c1C	0.0%	0.0%	-3.4%	20.6µM*	20.6µM*	-19.2
CS(=O)(=O)c1ccc([C@@H](O)[C@@H](COC(=O)CN)NC(=O)C(Cl)Cl)cc1	nt	nt	nt	6.68µM*	3.76µM*	nt
COCCNC(=O)/C(C#N)=C/c1ccccc1Br	-5.1%	2.7%	-14.9%	14.6µM*	16.4µM*	?
O=C(NC1CCCC1)C(c1ccccc1)n1c(CSCCOc2ccccc2)nc2ccccc21 (centres undefined)	nt	nt	nt	?	16.4µM*	23.8
O=C(O)CNS(=O)(=O)c1c(Cl)cccc1Cl	2.4%	1.1%	0.4%	0.2%	-1.8%	18.0
CC(=O)Nc1ccc(SCCC2CCCCN2C)cc1 (centres undefined)	nt	11.5%	-6.0%	5.8%	0.7%	-16.3
O=C(N/N=C\c1ccc(Cl)s1)C1COc2ccccc2O1 (centres undefined)	nt	-0.1%	-20.9%	?	9.2µM*	-7.7
COc1cccc(-c2ccc3nnc(SCC(=O)N4CCCC4)n3n2)c1	nt	0.3%	5.7%	?	?	?
NC(=O)c1cc2cc(Br)ccc2oc1=NCc1ccccc1	2.9%	6.0%	-0.2%	-24.9%	-29.1%	-64.6*
Cc1ccc(S(=O)(=O)Nc2ccc3c(c2)nc(CCN2CCCC2)n3C)cc1	1.8%	?	-7.1%	?	?	-76.0*
CCOC(=O)CCCCCC(=O)Nc1ccc2c(c1)C(=O)N([C@@H](C)CO)C[C@H](C)[C@H](CN(C)C(=O)NC(C)C)OCCCC[C@H](C)O2	nt	-11.3%	-19.1%	-3.5%	-14.2%	3.0
COc1ccc(NC(=O)CN(C)C(=O)c2ccccc2Sc2ncnc3sc(C)c(C)c23)cc1	2.9%	-2.3%	-16.1%	?	23.1µM*	9.3
COc1ccc(OC)c(NC(=O)c2ccc(-c3csc(C)n3)cc2)c1	nt	18.7%	-23.8%	?	?	-0.6
COc1cccc(-n2c(SCc3cccc(C)c3)nc3c([nH]c4ccccc43)c2=O)c1	6.6%	?	-54.6%	?	?	nt
COc1ccc(Cl)cc1-c1ccc(C(=O)O)o1	-11.2%[234 µM]	nt	nt	nt	nt	nt
CC(C)(C)c1ccc(OCC(=O)Nc2ccncc2)c(Br)c1	nt	?	-50.3%	8.2µM*	7.31µM*	39.5
Cc1ccc(Cn2cc(C(=O)c3ccc(F)cc3)c(=O)c3cc4c(cc32)OCO4)cc1	8.1%	11.1%	-11.0%	?	?	nt
O=C(O)c1ccccc1C(=O)N1CC=C(c2ccccc2)CC1	3.1%	-22.7%	3.2%	?	25.9µM*	20.8
c1ccc(-c2ccc(-n3ccnc3)cc2)cc1	4.9%	-1.8%	-28.7%	25.9µM*	?	-24.4
CCOc1ccccc1NC(=O)CN1C=NS(=O)(=O)c2ccccc21	-0.5%	-2.1%	-13.1%	-12.9%	-13.4%	nt
Cc1cccc(C(=O)Nc2ccc3nc(SCC(=O)N4CCCC4)sc3c2)c1	1.6%	0.0%	-33.6%	?	16.4µM*	nt
Cc1cc(NCC2CCCCC2)nc2ccccc12	9.1%	9.5%	-51.2%	?	23.1µM*	-100.1*
N#Cc1cccc(NC(=O)c2cncn2-c2ccccc2)c1	-0.3%	-7.4%	20.7%	23.9%	-1.3%	-17.7
COc1cc(NC(C)CCc2ccccc2)cc(OC)c1OC (centres undefined)	11.5%	-1.3%	-4.1%	13µM*	10.3µM*	-7.5
SMILES	TDP1 block	TGFb inhibitor	HepG2 viability	DT40 TDP1 CPT	TDP1 cell noCPT	IL-1B inflam inh
COc1ccc(OCCN2CCOCC2)cc1	4.1%	-12.9%	-17.0%	6.5%	5.0%	15.7
CC(=O)Nc1cccc(NC(=O)CSc2ncc(C(=O)Nc3ccccc3)c(=O)n2C)c1	2.9%	?	-16.0%	5.8µM*	8.2µM*	-100.1*
CCOC(=O)C1=C(C)OC2(O)c3ccccc3C(=O)C12O (centres undefined)	1.4%	-14.6%	-1.6%	?	20.6µM*	-5.8
CC(C)Cn1cnc2c(c(-c3ccccc3)c(-c3ccccc3)n2Cc2ccco2)c1=N	3.5%	?	12.6µM*	20.6µM*	18.4µM*	-65.1*
COc1ccc(-c2cc(C(=O)Nc3c(C)nn(Cc4ccccc4C)c3C)no2)cc1	1.8%	4.5%	0.7%	-1.9%	-29.8%	nt
CCCNC(=O)c1cccc(Cn2nc(C)c(Br)c2C)c1	4.7%	4.2%	-5.7%	16.4µM*	20.6µM*	-10.2
COc1ccc(NC(=O)CCS(=O)(=O)c2ccccc2Cl)cc1S(=O)(=O)Nc1ccc(Cl)cc1	4.8%	?	-31.3%	?	16.4µM*	-13.6
Cc1cc(C(=O)N2CC=C(c3ccccc3)CC2)c2ccccc2n1	-3.9%	?	-1.5%	0.581µM*	0.92µM*	-2.9
